Source: PubChem
SENP6 block: SENP6 protease inhibition; 1.8% of 330,000 active; Recombinant SENP6 catalytic domain, aminoluciferin luminescence; inhibition, % at 10 µM; AID 2599; Q9GZR1;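 active = inhibition above about 50% at the single tested dose, limit read from the data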;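 note: plate controls were DMSO wells with enzyme for no effect and DMSO wells lacking enzyme for full effect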
Target sequence (Q9GZR1 628-1112 limits assumed): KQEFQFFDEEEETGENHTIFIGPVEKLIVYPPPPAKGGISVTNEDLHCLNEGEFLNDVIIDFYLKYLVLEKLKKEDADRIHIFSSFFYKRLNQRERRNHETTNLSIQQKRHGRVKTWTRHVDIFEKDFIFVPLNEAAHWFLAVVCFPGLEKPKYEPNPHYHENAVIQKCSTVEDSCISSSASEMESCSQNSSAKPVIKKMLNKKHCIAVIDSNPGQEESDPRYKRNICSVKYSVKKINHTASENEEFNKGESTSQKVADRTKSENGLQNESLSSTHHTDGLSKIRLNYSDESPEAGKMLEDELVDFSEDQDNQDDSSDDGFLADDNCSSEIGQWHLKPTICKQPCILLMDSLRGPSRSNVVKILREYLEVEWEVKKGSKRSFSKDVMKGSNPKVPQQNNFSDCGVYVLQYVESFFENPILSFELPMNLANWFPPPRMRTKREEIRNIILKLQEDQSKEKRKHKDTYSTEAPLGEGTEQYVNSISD
SENP7 inh: blocks the human protease SENP7; recombinant SENP7, Z-RLRGG-aminoluciferin luminescence, 40 min; AID 434973; Q9BQF6; inhibition, % at 5 µM; 1.5% of 330,000 active;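 active = inhibition above about 50% at the single test dose, limit read from the data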;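 note: plate controls were DMSO with enzyme for no effect and no enzyme buffer wells for full effect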
SENP8 block-1: blocks human SENP8 cleavage of Nedd8 substrate. Q96LD8. recombinant SENP8, Nedd8 substrate fluorescence. inhibition, % at 20 µM. 0.64% of 360,000 active. AID 602440; in the data active = inhibition mostly above about 40%, no sharp cut-off; inactive = mostly below about 27%
SENP8 block-2: inhibitors of human SENP8 protease; AID 2540; 1.2% of 330,000 active; Q96LD8; inhibition, % at 10 µM; purified SENP8, Z-RLRGG-aminoluciferin cleavage, luminescence; in the data active = inhibition above about 50%
EBI2 antag: blocks human EBI2 receptor beta-arrestin signaling | EBI2 beta-arrestin recruitment, luminescence, 7a,25-OHC stimulated | P32249 | 0.81% of 360,000 active | inhibition, % at 5 µM; in the data active = inhibition above about 38%;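 note: enzyme fragment complementation signal reports receptor beta-arrestin coupling in cells; 0% = agonist plus DMSO wells and 100% = wells without agonist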
AHR activator: activators of human aryl hydrocarbon receptor | P35869 | AHR-responsive luciferase reporter cells, luminescence | activation, % at 5 µM | 2.5% of 320,000 active; in the data active = activation above about 47%;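 note: 0% = vehicle wells and 100% = reference agonist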
AHR act cf: human AHR activation, confirmation; shares compounds with AHR activator; 87% of 2,300 active; AID 2845; human cells, AHR-responsive luciferase reporter, luminescence; activation, % at 9 µM; in the data active = activation above about 49%;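 note: HepG2 hepatoma cells carrying a DRE-driven firefly luciferase reporter; 0% = vehicle wells and 100% = reference agonist wells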
PXR act counter: activates human PXR in AHR activator counter-screen. shares compounds with AHR activator. AID 434939. cell-based PXR reporter, luciferase luminescence. 88% of 2,300 active. activation, % at 11.6 µM; in the data active = activation above about 11%;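 note: human hepatoma DPX-2 cells expressing full-length human PXR; 0% = DMSO and 100% = reference agonist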
* = called active by the depositor; i = inactive; x = no result shown. Sampled rows, rich in hits. Any-hit rate of the full collection: about 5%.

SMILES	SENP6 block	SENP7 inh	SENP8 block-1	SENP8 block-2	EBI2 antag	AHR activator	AHR act cf	PXR act counter
O=C(N/N=C\c1cc2c(cc1Cl)OCO2)c1cccnc1	-13	-6	-119	-21	9	80*	79*	13*
O=C(Nc1ccc(F)cc1)c1ccc2nsnc2c1	44	44	17	6	0	96*	124*	26*
COCCCNc1nc(-c2ccc(Cl)cc2)nc2ccccc12	7	1	-33	-1	33	98*	91*	30*
CCCS(=O)(=O)NC(=O)C1(C)CCCN(C(=O)c2c(F)ccc(C)c2F)C1 (stereo unspecified)	x	x	19	x	-6	x	x	x
Cn1cccc1C(=O)C(=O)Nc1cccc(Cl)c1Cl	12	89*	20	4	3	92*	104*	10*
O=C(CCNC(=O)c1ccc(Br)cc1)NNC(=O)c1ccccc1	-4	-4	-5	-10	-3	1	x	x
Cn1nc(-c2ccc(Cl)cc2)c2cc(C(=O)N3CCN(c4ccccn4)CC3)sc21	-4	8	-14	-2	23	106*	71*	45*
Cc1ccc2nc(-c3ccc(-c4cccc(Cl)c4)cc3)c(NCc3ccccc3)n2c1	-21	6	-492	0	58*	86*	37	28*
CCCCCCC(=O)Nc1nc(C)c(-c2csc(Nc3cc(Cl)ccc3C)n2)s1	-5	0	-90	-5	6	79*	81*	17*
COc1cc(NC(=O)c2ccnn2C)c(OC)cc1Cl	9	1	19	1	7	129*	135*	23*
O=C(NCc1cccnc1)c1ccc(-c2ccc(Cl)cc2)o1	-3	12	-72	5	3	37	x	x
COc1cccc(-c2nc(-c3ccc(Br)o3)no2)c1	85*	84*	10	72*	4	86*	136*	28*
Cc1cc(-c2onc(C)c2C(=O)Nc2ccc(C(F)(F)F)cc2)no1	-23	5	22	0	2	84*	95*	39*
COc1cccc(C(=O)Nc2ccc3[nH]ncc3c2)c1OC	-6	5	2	-14	1	92*	68*	12*
CCOc1ccc2[nH]c3c(NCCOC)ncnc3c2c1	-11	1	-284	0	9	85*	116*	39*
COc1cccc(SCc2noc(C(=O)NCC3CC3)c2C(=O)NCC2CC2)c1	2	-2	15	3	-8	7	x	x
COc1ccc(OC)c(S(=O)(=O)N2Cc3ccccc3CC2C(=O)Nc2nccs2)c1 (stereo unspecified)	-13	-10	27	-6	0	84*	60*	135*
Cc1cc(C)c2c(=O)n3c(nc2c1)C(Cc1ccccc1)NC(=O)c1cccnc1-3 (stereo unspecified)	x	x	-13	x	20	x	x	x
COc1cccc(/C=N/Nc2ccnc(=O)[nH]2)c1O	-8	-3	3	1	-4	25	x	x
O=C(CN1C(=O)CC(c2ccccc2)S(=O)(=O)c2ccccc21)N1CCCCC1 (stereo unspecified)	-25	-6	9	-3	6	4	x	x
CCCCCCSc1cc(-c2nc3cc(C)ccn3c2NC2CCCCC2)ccc1OC	-20	3	-470	4	0	6	x	x
C=CCn1c(SCC(=O)Nc2cccc(S(=O)(=O)N(C)c3ccccc3)c2)nnc1C1CC1	-19	-8	-3	-8	11	1	x	x
COc1cc(-c2cnc3c(NC=O)cc(-c4cccc(C(=O)NCCN(C)C)c4)cn23)cc(OC)c1OC	x	x	-132	x	-3	x	x	x
Cc1ncc([N+](=O)[O-])n1CC(=O)Nc1cccc(C(F)(F)F)c1	-2	-3	11	10	-11	3	x	x
COc1ccc(OC)c(/C=N/NC(=O)c2[nH]ncc2Br)c1	-32	4	-414	-7	-20	13	x	x
SMILES	SENP6 block	SENP7 inh	SENP8 block-1	SENP8 block-2	EBI2 antag	AHR activator	AHR act cf	PXR act counter
C/C(=N\NC(=O)c1cc(-c2ccc(Br)s2)[nH]n1)c1ccncc1	-14	3	9	-6	13	40	x	x
CCN(CC)c1ccc(/C=N/N2C(C)CCCC2C)c(O)c1 (stereo unspecified)	-4	0	1	8	15	14	x	x
O=c1c(Cl)c2oc3ccccc3nc-2c2ccccc12	-12	-5	32	2	-2	81*	123*	16*
COC(=O)N/N=C/c1c(C)c(C(=O)c2ccc(F)cc2)n2ccccc12	-9	-3	-39	6	5	86*	74*	94*
O=C(CNC(=O)c1ccccc1)N=Nc1c(O)[nH]c2ccc(Br)cc12	-20	-14	24	-9	10	8	x	x
CC1CCCC(C)N1/N=C/C=C/c1ccccc1[N+](=O)[O-] (stereo unspecified)	-3	-4	1	-1	4	84*	109*	67*
CCOc1cc(/C=N/O)ccc1OCc1ccc(F)cc1	-9	-4	15	-3	-3	27	x	x
O=C1CN(C(=O)c2ccc(F)cc2)c2ccccc2N1	-14	5	0	9	-2	0	x	x
CC(=O)N/N=C/c1cc(C(C)(C)C)cc(/C=N/NC(C)=O)c1O	x	x	-6	x	-8	82*	83*	22*
C=CCn1c(O)c(N=Nc2ccccc2O)c2ccccc21	-6	9	17	-8	6	82*	87*	33*
Nc1cc(N)nc(SCC(=O)Nc2cc(S(=O)(=O)N3CCOCC3)ccc2Cl)n1	-27	10	12	0	2	2	x	x
COc1ccc(-c2nc(C(N)=O)c3[nH]c(=O)n(-c4cccc(C)c4)c3n2)c(OC)c1	-14	10	-389	-7	-1	98*	67*	20*
Cc1ccccc1OCC(=O)N/N=C/c1ccccn1	-8	-5	3	-6	-13	81*	29	9
CNc1nc(N)c([N+](=O)[O-])c(Nc2ccccc2OC)n1	-2	-11	29	-2	-7	107*	93*	18*
O=C(N/N=C/c1cc2c(cc1Cl)OCO2)c1ccncc1	-4	6	-31	-6	-8	87*	63*	9
Cc1noc(C)c1CSCC(=O)Nc1nc2ccccc2s1	-2	5	-18	-6	-2	43	x	x
O=C1C2CCCN2C(=S)N1c1ccc(Cl)cc1 (stereo unspecified)	-15	2	18	-2	-8	32	x	x
Cc1ccc(/C=N/NC(=O)CSc2nnc(-c3ccccc3)n2-c2ccc(Cl)cc2)o1	6	-1	29	-1	-17	10	x	x
Cc1ccc(C(=O)OC(C)C(=O)Nc2ccc3c(c2)OCO3)c(O)c1 (stereo unspecified)	-4	-1	6	-6	-5	14	x	x
CC(=O)Nc1ccc2cc3ccc(NC(C)=O)cc3nc2c1	x	x	-283	x	-9	107*	81*	x
O=C(CN1CCN(c2ccccc2O)CC1)Nc1ccccc1C(=O)NCCc1ccccc1	0	1	-14	8	3	91*	93*	85*
